RecA intein inh – inhibitors of M. tuberculosis RecA intein splicing; P9WHJ3; cell-free RecA intein splicing, fluorescence; inhibition, % (no concentration beside the values); 290,000 tested, 0.75% active; in the data active = inhibition above about 30%;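 note: 0% = vehicle wells and 100% = reference inhibitor control wells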
GDH-TPI inh – counter-screen for M. tuberculosis FBA inhibitors: GDH-TPI coupled enzymes. GDH-TPI coupled enzyme counterscreen, NADH absorbance. 360,000 tested, 1.2% active. inhibition, % at 4.8 µM; in the data active = inhibition above about 30%;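 note: 0% = DMSO wells and 100% = wells lacking the enzyme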
Mtb UGM inh – blocks M. tuberculosis UGM enzyme; AID 504406; P9WIQ1; purified UGM, fluorescence polarization probe displacement; inhibition, % at 10 µM; 320,000 tested, 0.06% active; in the data active = inhibition above about 10%, passing the limit was not always enough
Target sequence (P9WIQ1 whole entry, looked up): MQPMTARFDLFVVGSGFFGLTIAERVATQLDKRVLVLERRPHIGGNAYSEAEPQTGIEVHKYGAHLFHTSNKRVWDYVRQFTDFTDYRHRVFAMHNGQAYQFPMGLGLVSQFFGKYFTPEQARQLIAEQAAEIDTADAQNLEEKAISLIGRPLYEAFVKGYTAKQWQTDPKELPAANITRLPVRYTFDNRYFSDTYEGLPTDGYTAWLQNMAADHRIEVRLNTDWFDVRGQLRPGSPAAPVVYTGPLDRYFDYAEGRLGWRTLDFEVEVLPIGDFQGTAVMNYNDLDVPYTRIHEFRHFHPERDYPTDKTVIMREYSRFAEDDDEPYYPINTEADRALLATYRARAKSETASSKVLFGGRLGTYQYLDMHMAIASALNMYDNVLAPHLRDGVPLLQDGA
FBA Mtb inh – inhibits M. tuberculosis FBA enzyme | P9WQA3 | purified M. tuberculosis FBA, fluorescence read-out | inhibition, % at 1 µM | 360,000 tested, 2.3% active; in the data active = inhibition above about 27%;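 note: 0% = vehicle and 100% = reference inhibitor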
Rv3671c inh – inhibits the M. tuberculosis serine protease Rv3671c; 320,000 tested, 0.048% active; inhibition, % at 5.96 µM; P9WHR9; in the data active = inhibition above about 38%;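 note: extracellular domain of Rv3671c used as enzyme; 0% = enzyme with DMSO and 100% = no enzyme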
Vc quorum ag – quorum light induction in luxS cqsA deficient V. cholerae. V. cholerae BH1578 lux reporter, luminescence, 6 h. activation, % at 18.7 µM. 350,000 tested, 0.16% active. AID 588436; in the data active = activation mostly above about 9.7%, no sharp cut-off
Starred values were filed as active, the others as inactive; i = inactive; nt = not tested or not shown; + = active, no number. An excerpt weighted towards active compounds, which were near 4.1% of everything screened.

SMILES | RecA intein inh | GDH-TPI inh | Mtb UGM inh | FBA Mtb inh | Rv3671c inh | Vc quorum ag
COc1ccc(-c2noc(N3CCC(C(=O)NCCCN4CCCC(C)C4)CC3)n2)cc1 (centres undefined) | -3.5 | 10.6 | 1.0 | -3.3 | 1.2 | i
CCOc1ccc2[nH]c3c(NCCN(CC)CC)ncnc3c2c1 | 1.2 | 7.0 | 1.0 | 21.2 | 4.8 | i
CC(=O)NCCc1ccc(S(=O)(=O)N2CCN(c3nc(-c4ccccc4)c(C)s3)CC2)cc1 | 4.6 | 5.2 | -1.5 | 3.9 | -5.6 | i
Cc1ccccc1-n1c(O)c(/C=C/C=Nc2ccccc2)c(=O)[nH]c1=O | 0.6 | 18.4 | -7.4 | -15.8 | -98.5 | i
COc1ccc(/C=C2/SC(=S)N(CCCC(=O)Nc3ccc(O)cc3)C2=O)cc1 | 8.7 | 13.0 | 0.4 | -7.2 | -5.9 | -0.3
CN(C)c1ccc(/C=N\NC(=O)c2csnn2)cc1 | 0.3 | 41.9* | -0.5 | -3.6 | 3.3 | i
N#CC(/C(=N/S(=O)(=O)c1cccs1)c1ccccc1)c1nc2ccccc2[nH]1 (centres undefined) | -4.8 | 43.1* | -2.6 | -2.3 | 1.8 | i
CCN(C(=O)c1cc(OC)c(OC)c(OC)c1)C1CCCCC1 | nt | 12.4 | nt | 0.4 | nt | -0.3
CCc1ccc(C(=O)NNC(=S)Nc2ccc(S(N)(=O)=O)cc2)s1 | 62.8* | 25.5 | 1.5 | 3.4 | -4.8 | -0.4
CC1(C)Cc2c(sc3c2c(=O)n(-c2cccc(Cl)c2)c(=O)n3CC(N)=O)CO1 | 5.5 | -8.4 | -1.6 | 3.5 | 9.1 | -0.6
O=C(NCCCN1CCC(Cc2ccccc2)CC1)c1ccc(CS(=O)c2ccccc2Cl)o1 (centres undefined) | nt | 6.2 | nt | -0.3 | nt | i
O=[N+]([O-])c1ccc(/C=N/NC2=NS(=O)(=O)c3ccccc32)cc1 | nt | 14.4 | 0.0 | -4.4 | 8.5 | -4.6
CCN(CC(=O)Nc1ccc(NC(C)=O)cc1)C(=O)CN1C(=O)C2CCCCC2C1=O (centres undefined) | nt | 7.5 | -1.2 | 3.5 | 0.5 | -0.5
CCN1CCN(c2ccc(NC(=O)CCc3c(C)nc4c(-c5ccc(F)cc5)c(C)nn4c3C)cc2)CC1 | -1.3 | -9.3 | -1.8 | 0.5 | 3.7 | -0.1
CCCc1[nH]nc2c1C(c1ccncc1)C(C#N)=C(N)O2 (centres undefined) | 32.0* | 2.2 | 1.6 | 3.6 | -7.1 | -0.7
O=C1/C(=C/c2cccnc2)CC/C1=C\c1cccnc1 | 3.7 | 53.8* | -2.0 | -3.5 | -4.5 | i
O=C1Nc2ccccc2Oc2ccccc21 | nt | -0.9 | nt | -1.1 | nt | -5.0
COc1ccc(C2CC(c3ccccc3Cl)=NN2c2ccc(S(N)(=O)=O)cc2)cc1 (centres undefined) | nt | 2.7 | nt | 173.8* | nt | -1.1
CCOC(=O)CNC(=O)c1ccccc1Br | 0.4 | 3.0 | -0.4 | + | 5.6 | 0.0
O=C(c1cc(COc2c(F)cccc2F)on1)N(Cc1ccccc1)CC1CC1 | 7.2 | 6.6 | -0.5 | 0.4 | -12.0 | -0.3
COc1ccc(-c2oc3ccccc3c(=O)c2OC(C)=O)cc1 | -23.5 | 46.3* | 1.1 | + | 2.5 | -3.3
O=C1NCCC/C1=N\Nc1ccc(Br)cc1 | 0.6 | 37.4* | -3.0 | 0.3 | 0.5 | -0.4
Cc1sc2nc(C)n(/N=C/c3ccc(O)cc3)c(=O)c2c1C | 1.9 | 40.2* | 0.1 | -2.9 | -2.5 | -0.7
OCC[C@H]1C[C@H](O)[C@@H](O)[C@]2(CCc3ccccc3CO2)O1 | nt | 6.7 | 0.9 | -0.9 | 9.6 | -2.1
O=C(CCCN1C(=O)c2ccccc2C1=O)NC1CCCCCC1 | -5.9 | 3.4 | 0.3 | -0.4 | 3.2 | -2.2
SMILES | RecA intein inh | GDH-TPI inh | Mtb UGM inh | FBA Mtb inh | Rv3671c inh | Vc quorum ag
Nc1ccc(-c2c3ccc(=O)cc-3oc3cc(O)ccc23)c(C(=O)O)c1 | nt | 11.8 | 45.3* | -18.7 | 5.2 | -3.2
CC1(C)Cc2c(c(N3CCOCC3)nc3sc(C(N)=O)c(N)c23)CO1 | -3.4 | 32.5* | -2.1 | 18.7 | 3.6 | -0.4
CC(C)(O[C@@H]1O[C@H](CO)[C@@H](O)[C@H](O)[C@H]1O)[C@H]1Cc2cc3ccc(=O)oc3cc2O1 | -1.5 | 32.6* | -0.3 | + | -9.7 | -4.5
CC(CC(=O)Nc1ccc2c(c1)c(=O)n(C)n2Cc1ccc(F)cc1)C(F)(F)F (centres undefined) | nt | -3.6 | nt | 148.1* | nt | -0.4
O=C(O)c1cc2ccc3cccc4ccc(c1)c2c34 | -2.9 | 27.0 | -0.2 | 167.9* | -4.8 | i
Cc1cc(NCCN(C)C)n2nc(-c3cccs3)cc2n1 | -2.3 | 8.7 | -0.5 | 22.4 | 6.3 | -6.7
Cc1c(C)c2c(OCC(=O)N3CCC[C@H]3C(=O)O)cc3c(c2oc1=O)CCC(C)(C)O3 | 2.0 | 13.2 | 1.0 | + | -3.6 | -0.4
Cc1cccc(NC(=O)CCNC(=O)c2ccc(Br)cc2)c1 | -1.9 | -1.1 | -0.3 | -1.4 | 5.8 | i
Cc1ccc(C(C[N+](=O)[O-])c2c(-c3ccccc3O)[nH][nH]c2=O)cc1 (centres undefined) | 52.7* | 1.9 | 2.0 | 2.0 | -29.6 | -2.1

Assay outcomes deposited in PubChem by several laboratories.
